Assay results from the supplement of paper PMC6411743.
± gives the standard deviation of the averaged measurements. Targets with the largest changes are over-represented here; the source holds about 5,400 in all.

Compound: Nc1nc2c(ncn2[C@@H]2O[C@H](COP(=O)(O)OP(=O)(O)OP(=O)(O)O)[C@@H](O)[C@H]2O)c(=O)[nH]1 [guanosine triphosphate]
Assay: NP40-soluble protein abundance relative to vehicle (solubility fold change) (ratio); higher = more soluble protein in presence of GTP
Description: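 Solubility proteome profiling in Jurkat crude lysate. Lysate was treated with Mg-GTP (0.1-10 mM) for 10 min at room temperature and 3 min at 37 °C, then solubilised with 0.8% NP40 and benzonase, followed by ultracentrifugation. Proteins were quantified by TMT10 LC-MS/MS; the value is the NP40-soluble abundance relative to the NP40-processed vehicle, from 3 independent experiments.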

Sequence of UniProt P11388 (P11388 whole entry): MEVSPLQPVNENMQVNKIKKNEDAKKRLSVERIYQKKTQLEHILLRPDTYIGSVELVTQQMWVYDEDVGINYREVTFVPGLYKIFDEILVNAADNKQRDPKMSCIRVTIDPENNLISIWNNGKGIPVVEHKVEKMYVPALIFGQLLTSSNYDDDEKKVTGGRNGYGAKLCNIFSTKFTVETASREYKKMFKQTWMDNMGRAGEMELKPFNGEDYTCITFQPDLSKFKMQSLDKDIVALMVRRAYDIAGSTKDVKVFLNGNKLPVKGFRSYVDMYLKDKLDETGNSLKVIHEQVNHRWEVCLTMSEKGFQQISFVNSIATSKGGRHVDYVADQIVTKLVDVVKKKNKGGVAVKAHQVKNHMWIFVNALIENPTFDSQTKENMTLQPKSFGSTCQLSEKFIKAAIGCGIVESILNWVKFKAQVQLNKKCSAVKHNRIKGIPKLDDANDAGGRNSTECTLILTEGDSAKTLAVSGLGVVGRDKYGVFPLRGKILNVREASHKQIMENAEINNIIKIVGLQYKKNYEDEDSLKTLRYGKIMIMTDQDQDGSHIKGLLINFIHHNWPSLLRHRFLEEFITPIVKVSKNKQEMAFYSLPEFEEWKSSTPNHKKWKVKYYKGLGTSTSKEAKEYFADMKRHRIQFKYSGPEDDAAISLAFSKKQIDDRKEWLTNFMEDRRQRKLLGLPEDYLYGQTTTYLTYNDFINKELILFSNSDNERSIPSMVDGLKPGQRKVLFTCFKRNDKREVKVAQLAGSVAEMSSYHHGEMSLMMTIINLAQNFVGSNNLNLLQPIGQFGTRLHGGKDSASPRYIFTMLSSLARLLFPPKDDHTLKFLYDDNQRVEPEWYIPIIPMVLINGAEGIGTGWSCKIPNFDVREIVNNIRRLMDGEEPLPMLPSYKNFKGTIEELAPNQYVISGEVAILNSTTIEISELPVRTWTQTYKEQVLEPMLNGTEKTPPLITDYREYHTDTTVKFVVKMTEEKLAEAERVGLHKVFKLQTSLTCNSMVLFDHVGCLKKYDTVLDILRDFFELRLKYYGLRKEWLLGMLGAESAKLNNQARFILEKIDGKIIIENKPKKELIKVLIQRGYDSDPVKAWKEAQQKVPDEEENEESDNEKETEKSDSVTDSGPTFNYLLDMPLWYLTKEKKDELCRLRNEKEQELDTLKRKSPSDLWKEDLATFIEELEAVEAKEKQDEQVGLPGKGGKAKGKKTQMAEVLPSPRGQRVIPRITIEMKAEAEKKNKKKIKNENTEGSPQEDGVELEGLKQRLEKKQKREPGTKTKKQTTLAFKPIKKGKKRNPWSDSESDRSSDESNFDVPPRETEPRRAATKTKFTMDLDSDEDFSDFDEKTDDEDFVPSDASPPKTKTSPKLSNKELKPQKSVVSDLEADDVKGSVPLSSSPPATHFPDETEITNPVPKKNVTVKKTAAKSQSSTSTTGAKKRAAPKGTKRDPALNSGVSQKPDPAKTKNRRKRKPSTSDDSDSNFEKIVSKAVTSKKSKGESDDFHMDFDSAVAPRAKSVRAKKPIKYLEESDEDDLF
Sequence of UniProt P10768 (P10768 whole entry): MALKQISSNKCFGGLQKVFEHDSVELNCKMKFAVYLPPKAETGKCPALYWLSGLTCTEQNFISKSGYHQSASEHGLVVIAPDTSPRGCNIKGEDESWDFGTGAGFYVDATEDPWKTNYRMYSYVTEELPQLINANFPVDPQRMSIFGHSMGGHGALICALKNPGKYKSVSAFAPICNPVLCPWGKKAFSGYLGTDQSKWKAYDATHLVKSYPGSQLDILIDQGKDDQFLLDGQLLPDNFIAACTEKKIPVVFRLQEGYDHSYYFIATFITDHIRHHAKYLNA
Sequence of UniProt O43809 (O43809 whole entry): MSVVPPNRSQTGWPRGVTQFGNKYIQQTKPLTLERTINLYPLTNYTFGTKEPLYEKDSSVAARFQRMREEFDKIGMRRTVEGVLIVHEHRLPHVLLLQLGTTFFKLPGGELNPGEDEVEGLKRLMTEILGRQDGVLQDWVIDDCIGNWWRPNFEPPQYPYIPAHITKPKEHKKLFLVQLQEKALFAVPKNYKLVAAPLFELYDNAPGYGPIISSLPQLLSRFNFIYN
Sequence of UniProt P12931 (P12931 whole entry, looked up): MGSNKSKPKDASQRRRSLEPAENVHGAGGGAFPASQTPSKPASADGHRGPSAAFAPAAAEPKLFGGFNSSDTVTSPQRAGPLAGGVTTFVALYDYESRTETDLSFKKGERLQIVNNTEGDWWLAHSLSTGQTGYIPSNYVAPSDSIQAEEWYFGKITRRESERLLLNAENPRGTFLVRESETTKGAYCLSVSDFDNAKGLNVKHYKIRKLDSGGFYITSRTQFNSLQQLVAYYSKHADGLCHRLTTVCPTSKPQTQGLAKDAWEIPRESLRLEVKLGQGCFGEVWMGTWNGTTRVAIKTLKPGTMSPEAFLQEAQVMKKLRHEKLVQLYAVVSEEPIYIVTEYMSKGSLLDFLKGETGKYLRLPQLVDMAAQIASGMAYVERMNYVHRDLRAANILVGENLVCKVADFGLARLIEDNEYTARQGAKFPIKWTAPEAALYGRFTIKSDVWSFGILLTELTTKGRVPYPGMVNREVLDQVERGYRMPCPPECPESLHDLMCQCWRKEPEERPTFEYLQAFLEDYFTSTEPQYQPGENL
Sequence of UniProt P00387 (P00387 whole entry): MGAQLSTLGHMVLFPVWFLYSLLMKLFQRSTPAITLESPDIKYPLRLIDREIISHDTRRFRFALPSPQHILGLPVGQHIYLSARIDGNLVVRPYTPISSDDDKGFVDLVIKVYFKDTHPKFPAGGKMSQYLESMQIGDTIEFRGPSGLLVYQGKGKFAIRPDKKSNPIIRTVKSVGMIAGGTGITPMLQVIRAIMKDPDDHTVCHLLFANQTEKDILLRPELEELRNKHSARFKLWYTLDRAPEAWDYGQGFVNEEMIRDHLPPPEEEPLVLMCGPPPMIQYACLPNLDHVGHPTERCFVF

Target	NP40-soluble protein abundance (concentration: 0.1mM)	NP40-soluble protein abundance (concentration: 0.5mM)	NP40-soluble protein abundance (concentration: 1mM)	NP40-soluble protein abundance (concentration: 2mM)	NP40-soluble protein abundance (concentration: 4mM)	NP40-soluble protein abundance (concentration: 6mM)	NP40-soluble protein abundance (concentration: 8mM)	NP40-soluble protein abundance (concentration: 10mM)
NUDT21 (UniProt O43809)	1.11 ± 0.12	1.39 ± 0.12	1.64 ± 0.21	1.86 ± 0.31	2.02 ± 0.39	2.04 ± 0.35	1.97 ± 0.25	2.07 ± 0.44
UniProt P12931|P12931-2	1.05 ± 0.05	1.05 ± 0.063	0.955 ± 0.018	0.9845 ± 0.0092	0.905 ± 0.063	0.896 ± 0.015	0.894 ± 0.052	0.837 ± 0.074
UniProt P00387|P00387-2|P00387-3	1.11 ± 0.13	1.1 ± 0.14	0.945 ± 0.11	0.947 ± 0.15	0.938 ± 0.14	0.925 ± 0.14	0.882 ± 0.1	0.853 ± 0.14
UniProt P11388|P11388-2|P11388-3|P11388-4	1.06 ± 0.054	1.14 ± 0.036	1.2 ± 0.022	1.43 ± 0.052	1.73 ± 0.1	1.94 ± 0.16	2.01 ± 0.18	2.12 ± 0.15
ESD (UniProt P10768)	0.959 ± 0.015	0.958 ± 0.032	0.924 ± 0.032	0.876 ± 0.025	0.882 ± 0.034	0.897 ± 0.04	0.875 ± 0.044	0.839 ± 0.059
